Assay results taken from PubChem BioAssay (NCI).
This is part of a sample that, as a whole, favours compounds with a hit. Of some 83,000 tested, about 20% had one in any assay.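 48-hour exposure, single concentration, 96-well plates; percent growth endpoint where 0 means no net growth. Active: below 10.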 Unmarked numbers belong to inactive results. The source made the active and inactive calls.

What was measured:
Test in all cases: NCI-60 one-dose screen, 48 h (100 = growth as untreated, 0 = no growth, -100 = all killed)
[1] = tested on: RPMI-8226 leukemia; conditions: 10 µM unless noted
[2] = tested on: OVCAR-8 ovarian; conditions: 10 µM unless noted
[3] = tested on: OVCAR-5 ovarian; conditions: 10 µM unless noted
[4] = tested on: OVCAR-4 ovarian; conditions: 10 µM unless noted
[5] = tested on: SK-OV-3 ovarian; conditions: 10 µM unless noted
[6] = tested on: IGROV1 ovarian; conditions: 10 µM unless noted
[7] = tested on: OVCAR-3 ovarian; conditions: 10 µM unless noted
[8] = tested on: HS 578T breast; conditions: 10 µM unless noted
[9] = tested on: NCI/ADR-RES ovarian; conditions: 10 µM unless noted
[10] = tested on: T-47D breast; conditions: 10 µM unless noted
[11] = tested on: BT-549 breast; conditions: 10 µM unless noted
[12] = tested on: MDA-MB-435 melanoma; conditions: 10 µM unless noted
[13] = tested on: SW-620 colon; conditions: 10 µM unless noted
[14] = tested on: MCF7 breast; conditions: 10 µM
[15] = tested on: HCT-116 colon; conditions: 10 µM unless noted
[16] = tested on: HCC-2998 colon; conditions: 10 µM unless noted
[17] = tested on: KM12 colon; conditions: 10 µM unless noted

## O=c1cc(NC2CCN(CCCc3ccccc3)CC2)c2cc(Cl)ccc2o1
[1]
  growth: -8.63% (active)
[2]
  growth: -0.533% (active)
[3]
  growth: 30.5%
[4]
  growth: 12.7%
[5]
  growth: 4.31% (active)
[6]
  growth: -4.09% (active)
[7]
  growth: -16.6% (active)
[8]
  growth: 2.69% (active)
[9]
  growth: 6.68% (active)
[10]
  growth: 4.55% (active)
[11]
  growth: 17.8%
[12]
  growth: -8.02% (active)
[13]
  growth: 6.98% (active)
[14]
  growth: 3.46% (active)
[15]
  growth: 8.12% (active)
[16]
  growth: -6.89% (active)
[17]
  growth: 0.149% (active)

## O=c1nc2sc3nc4ccccc4cc3cc-2s1
[1]
  growth: 128%
[2]
  growth: 112%
[3]
  growth: 120%
[4]
  growth: 115%
[5]
  growth: 108%
[6]
  growth: 127%
[7]
  growth: 140%
[8]
  growth: 79.9%
[9]
  growth: 103%
[10]
  growth: 119%
[11]
  growth: 112%
[12]
  growth: 117%
[13]
  growth: 107%
[14]
  growth: 98.1%
[15]
  growth: 102%
[16]
  growth: 106%
[17]
  growth: 129%

## COc1cc(C(C)n2cc(-c3ccccc3)nn2)ccc1OC1CCCC1 (stereo unspecified)
[1]
  growth: 36.1%
[2]
  growth: 65.6%
[3]
  growth: 93.1%
[4]
  growth: 54.9%
[5]
  growth: 75.8%
[6]
  growth: 70.9%
[7]
  growth: 61.5%
[8]
  growth: 94%
[9]
  growth: 45%
[10]
  growth: 51.5%
[11]
  growth: 69.1%
[12]
  growth: 65.4%
[13]
  growth: 74.7%
[14]
  growth: 48.1%
[15]
  growth: 52.3%
[16]
  growth: 70.4%
[17]
  growth: 71.8%

## C1=CC2(C=C1)OC21CCC2(C=CC3(C2)OC3C2CCCCC2)CC1 (stereo unspecified)
[1]
  growth: 103%
[2]
  growth: 107%
[3]
  growth: 104%
[4]
  growth: 103%
[5]
  growth: 109%
[6]
  growth: 107%
[7]
  growth: 110%
[8]
  growth: 103%
[9]
  growth: 98.4%
[10]
  growth: 104%
[11]
  growth: 107%
[12]
  growth: 97.4%
[13]
  growth: 109%
[14]
  growth: 106%
[15]
  growth: 101%
[16]
  growth: 105%
[17]
  growth: 105%

## Cc1ccc(C)c(-c2csc(Nc3ccc(C)c(C)c3)n2)c1
[1]
  growth: 2.64% (active)
[2]
  growth: 54.5%
[3]
  growth: 94%
[4]
  growth: 54.5%
[5]
  growth: 77.8%
[6]
  growth: 81%
[7]
  growth: 67.4%
[8]
  growth: 57.9%
[9]
  growth: 54.2%
[10]
  growth: 39.3%
[11]
  growth: 64.6%
[12]
  growth: -58.3% (active)
[13]
  growth: -33% (active)
[14]
  growth: -30.3% (active)
[15]
  growth: 3.25% (active)
[16]
  growth: 27.6%
[17]
  growth: 59.5%

## CCC1=C[C@@H]2CN(C1)Cc1c([nH]c3ccccc13)[C@@](C(=O)OC)(c1cc3c(cc1OC)N(C)[C@H]1[C@@](O)(C(=O)OC)[C@H](OC(C)=O)[C@]4(CC)[C@@H]5C[C@@H]5CN5CC[C@]31[C@@H]54)C2
[1]
  growth: -20.3% (active)
[2]
  growth: 14.5%
[3]
  growth: 44.6%
[4]
  growth: 14.6%
[5]
  growth: -24% (active)
[6]
  growth: 1.74% (active)
[7]
  growth: -25.8% (active)
[8]
  growth: -5.73% (active)
[9]
  growth: 1.35% (active)
[10]
  growth: 72%
[11]
  growth: 12.8%
[12]
  growth: -57.7% (active)
[13]
  growth: 26.1%
[14]
  growth: 3.46% (active)
[15]
  growth: 6.72% (active)
[16]
  growth: -13.1% (active)
[17]
  growth: 5.74% (active)

## CN(C)c1ccc(/C=C/c2ccnc3c(O)cccc23)cc1
[1]
  growth: 1.91% (active)
[2]
  growth: 8.43% (active)
[3]
  growth: 35.5%
[4]
  growth: 31.9%
[5]
  growth: 24.7%
[6]
  growth: 11.4%
[7]
  growth: 29.7%
[8]
  growth: 43%
[9]
  growth: 19.5%
[10]
  growth: 16.9%
[11]
  growth: 17.8%
[12]
  growth: 18.6%
[13]
  growth: 21.6%
[14]
  growth: 18.2%
[15]
  growth: 18.6%
[16]
  growth: 55.7%
[17]
  growth: 16.2%

## O=NN(Cc1cccnc1)C(=O)NC1CCCCC1
[1]
  growth: 95.3%
[2]
  growth: 104%
[3]
  growth: 97.4%
[4]
  growth: 104%
[5]
  growth: 113%
[6]
  growth: 113%
[7]
  growth: 114%
[8]
  growth: 118%
[9]
  growth: 105%
[10]
  growth: 98.1%
[11]
  growth: 112%
[12]
  growth: 108%
[13]
  growth: 107%
[14]
  growth: 92.9%
[15]
  growth: 104%
[16]
  growth: 107%
[17]
  growth: 109%

## Cc1c(C(=O)OCCO)cc(-c2ccc(Cl)cc2)n1-c1ccc(Cl)cc1Cl
[1]
  growth: 84.9%
[2]
  growth: 83.8%
[3]
  growth: 84.1%
[4]
  growth: 97.3%
[5]
  growth: 72.7%
[6]
  growth: 90.2%
[7]
  growth: 91.9%
[8]
  growth: 81.3%
[9]
  growth: 77.1%
[10]
  growth: 62%
[11]
  growth: 92.8%
[12]
  growth: 4.72% (active)
[13]
  growth: 67.3%
[14]
  growth: 44.3%
[15]
  growth: 60.3%
[16]
  growth: 100%
[17]
  growth: 52.4%

## N[C@@H](CC/[N+]([O-])=N/O)C(=O)O
[1]
  growth: 101%
[2]
  growth: 109%
[3]
  growth: 100%
[4]
  growth: 105%
[5]
  growth: 105%
[6]
  growth: 93.3%
[7]
  growth: 102%
[8]
  growth: 98.4%
[9]
  growth: 103%
[10]
  growth: 94.4%
[11]
  growth: 95.2%
[12]
  growth: 98.4%
[13]
  growth: 104%
[14]
  growth: 93.7%
[15]
  growth: 99.1%
[16]
  growth: 112%
[17]
  growth: 104%

## CCOC(=O)c1cnc2c(C)cccc2c1Nc1ccc(C(C)=O)cc1
[1]
  growth: -34.2% (active)
[2]
  growth: 35%
[3]
  growth: 45%
[4]
  growth: 16.2%
[5]
  growth: 68.2%
[6]
  growth: 2.45% (active)
[7]
  growth: -8.93% (active)
[8]
  growth: 25.6%
[9]
  growth: 25.1%
[10]
  growth: -18.4% (active)
[11]
  growth: 61.5%
[12]
  growth: -63.8% (active)
[13]
  growth: -62.2% (active)
[14]
  growth: -39.7% (active)
[15]
  growth: 1.75% (active)
[16]
  growth: -91% (active)
[17]
  growth: -34.7% (active)

## CCOC(=O)c1c2c(n3cccc(Cl)c13)C(=O)c1ncccc1C2=O
[1]
  growth: 61.2%
[2]
  growth: 12%
[3]
  growth: 84.1%
[4]
  growth: 23.5%
[5]
  growth: 54.4%
[6]
  growth: 61.9%
[7]
  growth: 5.39% (active)
[8]
  growth: 61.3%
[9]
  growth: 38.3%
[10]
  growth: 75.9%
[11]
  growth: 69.2%
[12]
  growth: 79.9%
[13]
  growth: 36.4%
[14]
  growth: 43.3%
[15]
  growth: 8.41% (active)
[16]
  growth: 46%
[17]
  growth: 46.3%

## CC(C)(C)c1ccc(C2CC(=O)C3=C(C2)Nc2ccccc2N(C(=O)c2ccccc2Cl)C3c2ccc(F)cc2)cc1 (stereo unspecified)
[1]
  growth: 14.1%
[2]
  growth: -12% (active)
[3]
  growth: 38.9%
[4]
  growth: -68.3% (active)
[5]
  growth: 62.5%
[6]
  growth: -26.7% (active)
[7]
  growth: -28.5% (active)
[8]
  growth: 81.5%
[9]
  growth: 24.3%
[10]
  growth: 9.46% (active)
[11]
  growth: 44.4%
[12]
  growth: -80.1% (active)
[13]
  growth: 2.52% (active)
[14]
  growth: -33.3% (active)
[15]
  growth: 7.97% (active)
[16]
  growth: -21.2% (active)
[17]
  growth: 9.1% (active)

## CN(C)/C=C1\SC(=Nc2ccc(Cl)cc2)NC1=O
[1]
  growth: 108%
[2]
  growth: 97.8%
[3]
  growth: 96%
[4]
  growth: 108%
[5]
  growth: 104%
[6]
  growth: 102%
[7]
  growth: 107%
[8]
  growth: 95.5%
[9]
  growth: 102%
[10]
  growth: 105%
[11]
  growth: 104%
[12]
  growth: 104%
[13]
  growth: 99.9%
[14]
  growth: 91%
[15]
  growth: 104%
[16]
  growth: 104%
[17]
  growth: 106%

## COc1ccccc1C(=O)O/N=C(\N)Cc1cccc2ccccc12
[1]
  growth: 73.4%
[2]
  growth: 78.6%
[3]
  growth: 95.2%
[4]
  growth: 62.3%
[5]
  growth: 103%
[6]
  growth: 86.7%
[7]
  growth: 4.24% (active)
[8]
  growth: 97%
[9]
  growth: 69.8%
[10]
  growth: 93.3%
[11]
  growth: 99.4%
[12]
  growth: 105%
[13]
  growth: 97.3%
[14]
  growth: 78.9%
[15]
  growth: 81.5%
[16]
  growth: 89.4%
[17]
  growth: 87.9%

## Cc1sc2ncnc(Sc3nc4ccccc4[nH]3)c2c1C
[1]
  growth: -27.1% (active)
[2]
  growth: -66.1% (active)
[3]
  growth: -58.6% (active)
[4]
  growth: -15.4% (active)
[5]
  growth: -23.1% (active)
[6]
  growth: -76.5% (active)
[7]
  growth: -86.1% (active)
[8]
  growth: -27.5% (active)
[9]
  growth: 20.1%
[10]
  growth: -55.4% (active)
[11]
  growth: 47.2%
[12]
  growth: -92.9% (active)
[13]
  growth: -78.2% (active)
[14]
  growth: -70.2% (active)
[15]
  growth: -71.2% (active)
[16]
  growth: -91.4% (active)
[17]
  growth: -90.1% (active)

## CCn1c(Cc2ccccc2Nc2c(Cl)cccc2Cl)nnc1SCC(=O)NN1C(=O)/C(=C/c2cccc(OC)c2OC)SC1=S
[1]
  growth: 94.3%
[2]
  growth: 99%
[3]
  growth: 99.2%
[4]
  growth: 94.2%
[5]
  growth: 107%
[6]
  growth: 99%
[7]
  growth: 108%
[8]
  growth: 94.7%
[9]
  growth: 104%
[10]
  growth: 86%
[11]
  growth: 109%
[12]
  growth: 103%
[13]
  growth: 106%
[14]
  growth: 99.1%
[15]
  growth: 109%
[16]
  growth: 115%
[17]
  growth: 102%

## Cc1nc(Nc2cn[nH]c2C(=O)Nc2ccc(CN3CCN(C)CC3)cc2)c2ccsc2n1
[1]
  growth: 79%
[2]
  growth: 102%
[3]
  growth: 136%
[4]
  growth: 82.5%
[5]
  growth: 64.4%
[6]
  growth: 77.2%
[7]
  growth: 91.3%
[8]
  growth: 66.8%
[9]
  growth: 110%
[10]
  growth: 91.7%
[11]
  growth: 88.5%
[12]
  growth: 87.1%
[13]
  growth: 114%
[14]
  growth: 59.9%
[15]
  growth: 52.4%
[16]
  growth: 95.3%
[17]
  growth: 27.4%
